Test results published in PubChem BioAssay AID504725 (Broad Institute, 2011).
Potency and affinity values are given separately. The source made the active and inactive calls. The rule behind the calls is not given here.

Target: KSHV LANA C-terminal domain (residues 932-1162) binding to LBS DNA (UniProt O40947)
Test: inhibitors of C-LANA binding to LBS DNA, dose response, biochemical, fluorescence polarization, cherry-picked samples (AID 504725)
Conditions: MBP-C-LANA / FAM-LBS DNA fluorescence polarization, percent change from plate compound-well median; series mostly up to 35 µM

outcome, inactive:
CCCOc1ccc(C=Nc2ccc(OC)c(S(=O)(=O)N3CCOCC3)c2)c(O)c1
CC(=O)NC(C(=O)c1ccccc1)C(=O)c1ccccc1
CCN(C(=O)COC(=O)CNS(=O)(=O)c1ccc(SC)c([N+](=O)[O-])c1)C1CCCCC1
CCOC(=O)CN1NC2(CCCCCC2)NC1=S
O=C(NCCCN1CCCC1=O)c1ccc2c(c1)ncn2C1CCCCC1
Cn1c(=O)c2c(nc(SCC(=O)NCc3ccc4c(c3)OCO4)n2Cc2ccc(Cl)cc2)n(C)c1=O
O=c1oc2ccccc2nc1/C=C(\O)c1ccc(Br)cc1
COc1ccc(/C=N/NC(=O)c2ccc3nc[nH]c3c2)c(OC)c1
CSc1n[nH]c(=O)n1-c1cccc(Cl)c1
COC(=O)c1sc(C(F)(F)F)c(-c2ccccc2)c1S(=O)(=O)N1CCOCC1
Nc1c(-c2ccccn2)cnn1-c1nc(-c2ccc(F)cc2)cs1
CCOC(=O)C1=C(COC(=O)c2ccc([N+](=O)[O-])s2)NC(=O)NC1C (stereo not given)
COC(=O)c1cccc(COC(=O)c2ccccc2NC(=O)c2ccco2)c1
N=c1ccn(Cc2ccc(Cl)cc2)cc1
COc1cccc(OCCNc2ccc([N+](=O)[O-])cn2)c1
COc1ccc(-c2nc(C(=O)O)cs2)cc1OC
O=C(CC1CCCC1)N1CCN(S(=O)(=O)c2ccccc2)CC1
COC(=O)C1=C(N)OC2=C(C(=O)CCC2)C1c1cccs1 (stereo not given)
CCc1noc(C)c1C(=O)N1CCCC(N2CCN(c3ccc(F)cc3)CC2)C1 (stereo not given)
NC(=O)C1=NOC(CNc2ncc(C(F)(F)F)cc2Cl)C1 (stereo not given)
